Measured values: PubChem BioAssay (NCI)
Compounds without any hit were thinned out: in the full panel of roughly 83,000, 20% have a hit.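 Single-dose data. Exposure time 48 hours. Values below 10 considered active.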 A number with no mark means an inactive call. Calls of active or inactive are those of the source.

Key:
Experiment in all cases: NCI-60 one-dose screen, 48 h (100 = growth as untreated, 0 = no growth, -100 = all killed)
Conditions in all cases: 10 µM unless noted
DU-145 prostate = test system: DU-145 prostate
K-562 leukemia = test system: K-562 leukemia
MALME-3M melanoma = test system: MALME-3M melanoma
MDA-MB-231 breast = test system: MDA-MB-231 breast
RXF 393 renal = test system: RXF 393 renal
SF-268 CNS = test system: SF-268 CNS
SF-295 CNS = test system: SF-295 CNS
SF-539 CNS = test system: SF-539 CNS
UACC-257 melanoma = test system: UACC-257 melanoma
M14 melanoma = test system: M14 melanoma
HCT-15 colon = test system: HCT-15 colon
HT29 colon = test system: HT29 colon
SNB-75 CNS = test system: SNB-75 CNS
SNB-19 CNS = test system: SNB-19 CNS
U251 CNS = test system: U251 CNS
PC-3 prostate = test system: PC-3 prostate
UACC-62 melanoma = test system: UACC-62 melanoma
LOX IMVI melanoma = test system: LOX IMVI melanoma
SK-MEL-28 melanoma = test system: SK-MEL-28 melanoma
SK-MEL-5 melanoma = test system: SK-MEL-5 melanoma

Row | SMILES | growth (DU-145 prostate) | growth (K-562 leukemia) | growth (MALME-3M melanoma) | growth (MDA-MB-231 breast) | growth (RXF 393 renal) | growth (SF-268 CNS) | growth (SF-295 CNS) | growth (SF-539 CNS) | growth (UACC-257 melanoma) | growth (M14 melanoma) | growth (HCT-15 colon) | growth (HT29 colon) | growth (SNB-75 CNS) | growth (SNB-19 CNS) | growth (U251 CNS) | growth (PC-3 prostate) | growth (UACC-62 melanoma) | growth (LOX IMVI melanoma) | growth (SK-MEL-28 melanoma) | growth (SK-MEL-5 melanoma)
1 | COc1cccc(/C=C2\CCc3ccccc3C2=O)c1 | 97.8% | 35.1% | 80.7% | 89.9% | 90.2% | 90.3% | 88.9% | 91.5% | 80.8% | 90% | 87.2% | 77.1% | 97.4% | 75.7% | 83.2% | 83.4% | 80.1% | 80.2% | 118% | –
2 | O=C(Nc1ccccc1CNc1nc(Nc2ccc(OCCN3CCCC3)cc2)ncc1Cl)NC1CCCCC1 | 82.8% | 6.79% (active) | 67.7% | 69.7% | 56.8% | 73.1% | 82% | 84.3% | 78.3% | 31.1% | 60.7% | 9.11% (active) | 96.5% | 91.6% | 70.4% | 84% | 97.3% | – | 79.8% | 64.6%
3 | Nc1ccc(N)c2c1C(=O)c1cccc([N+](=O)[O-])c1C2=O | -15.9% (active) | 40.4% | 54.3% | 67.9% | 45.7% | 57.3% | 21.3% | 23.6% | 52.3% | 30.8% | 27.7% | 44.7% | 22.6% | 26.2% | 33.7% | 49.3% | 5.05% (active) | 22.4% | 102% | –
4 | Cc1cc2c(c(C)n1)CN(C(=O)Nc1nc(-c3cncs3)ccc1N)C2 | 107% | 101% | 96.7% | 113% | 111% | 101% | 99.5% | 86.5% | 103% | 104% | 102% | 91% | 90.3% | 99.5% | 86.9% | 104% | 91.9% | 111% | 105% | –
5 | CN1CCN(c2ccc(Nc3ncc4[nH]c(=O)n(Cc5ccccc5N)c4n3)cc2)CC1 | 103% | 69.8% | 83.9% | 83.8% | 83.8% | 72.8% | 98.2% | 80.9% | 112% | 95.9% | 106% | 80.2% | 39.9% | 107% | 100% | 83.1% | 97.6% | – | 111% | 101%
6 | CCCCCN(CCCCC)CC(O)c1c(Cl)ccc2ccccc12 (centres undefined) | 69.4% | 61.7% | 94.7% | 39.7% | 63.1% | 84.7% | 71.7% | 64.2% | 83.1% | 72.2% | 55.8% | 31.4% | 92% | 92.3% | 80.3% | – | 59.7% | 71.6% | 97.3% | 72.8%
7 | COC(=O)c1c(C(=O)OC)c2ccc3c4ncccc4ccc3n2c1C(=O)c1ccc(C)cc1 | 98.7% | 85.8% | 89.7% | 84.1% | 106% | 98.5% | 87.7% | 97.6% | 95.2% | 90.1% | 91.1% | 95.1% | 95.2% | 98.1% | 98.9% | – | 84.8% | 88% | 95.1% | 83.7%
8 | O=C(/C=C/c1ccc(Cl)cc1)c1ccc(Nc2ccnc3cc(Cl)ccc23)cc1 | 145% | 27.8% | 79.9% | 48.4% | -41.4% (active) | 164% | 9.54% (active) | 122% | 93.4% | 84.5% | 56.1% | 30.6% | 92.5% | 99.7% | 52.7% | – | 92.8% | 83.3% | 104% | 53.3%
9 | COc1ccc(C(=O)/C=C/c2ccc(C)cc2)cc1S(N)(=O)=O | 47.3% | 3.04% (active) | 96.9% | 58.9% | 74.4% | 72.4% | 91.3% | 25% | 83.2% | 71.1% | 22.8% | 45.7% | 82.7% | 14.5% | 17.1% | 50.4% | 61.2% | 28.8% | 98.1% | –
10 | COc1cc2c(cc1OC)CC[N+](CCC[N+](C)(C)C)=C2 | 108% | 111% | 89% | 115% | 113% | 91.7% | 97% | 98% | 100% | 91.7% | 101% | 88.5% | 80.2% | 110% | 98.9% | – | 110% | 99.3% | 98.7% | 104%
11 | CN(C)CC1C(=O)O[C@H]2[C@H]1CC/C(COC(=O)NCc1ccc(Cn3c(=O)sn(CCCI)c3=O)cc1)=C\CC[C@@]1(C)O[C@@H]21 (some centres undefined) | -69.8% (active) | -0.241% (active) | -75.6% (active) | 60.4% | -87% (active) | 57.7% | 96.8% | 24.4% | -39.8% (active) | -56.7% (active) | 5.27% (active) | -80.4% (active) | 71.8% | 89.9% | 84.7% | – | 15.9% | -75.8% (active) | -80.3% (active) | 64.2%
12 | Cc1c(C)c2c(c(C)c1OC(=O)CCC(=O)[O-])CCC(C)(CCCCCCCCCCC[P+](c1ccccc1)(c1ccccc1)c1ccccc1)O2 (centres undefined) | -54.1% (active) | 6.14% (active) | -83.6% (active) | -34.2% (active) | -78.3% (active) | -61.3% (active) | -87.4% (active) | -69.1% (active) | -54.2% (active) | -60.3% (active) | 2.7% (active) | 6.17% (active) | -31.5% (active) | -42.4% (active) | -70.1% (active) | -31.9% (active) | -54.1% (active) | -91.4% (active) | -77.3% (active) | –
13 | CS(=O)(=O)Nc1cc(-c2ccc3ncnc(Nc4cccc(Cl)c4)c3c2)cnc1Cl | 14.5% | 18.9% | -25.7% (active) | 7.96% (active) | -44% (active) | 13.9% | -22.6% (active) | -22% (active) | -3.23% (active) | -2.15% (active) | 4.71% (active) | 2.65% (active) | -10.4% (active) | 18% | -2.63% (active) | – | -23.6% (active) | -35.5% (active) | 5.51% (active) | -95.6% (active)
14 | Cn1ccnc1C(=O)/C=C/c1ccc(C(=O)Nc2c(F)c(F)c(F)c(F)c2F)cc1 | 12.3% | 1.03% (active) | 80.9% | 7.97% (active) | -52% (active) | 3.53% (active) | 18.2% | -69.9% (active) | 73.7% | 19.2% | -15.5% (active) | 1.2% (active) | 7.64% (active) | 5.66% (active) | -48.9% (active) | – | 29.3% | -83.5% (active) | 82.5% | 53.1%
15 | COc1cc(OC)cc(C(=O)Nc2cnc(Nc3ccc(N4CCOCC4)nc3)nc2Oc2ccc(C(F)(F)F)cc2)c1 | 78.8% | 97% | 57.2% | 44% | 76.5% | 78.7% | 77% | 34% | 16.7% | 93.1% | 75.4% | 46.8% | -14.5% (active) | 44.1% | 65.6% | – | 76.3% | 69.7% | 98.9% | 93%
16 | COC(=O)c1cc(-c2cc(OC)c(OC)c(OC)c2)[nH]c1N/N=C/c1c(Cl)cccc1Cl | 45.6% | 6.67% (active) | -8.03% (active) | 23.6% | 21.6% | 31.7% | -41.9% (active) | -43.1% (active) | 45.6% | 58.7% | 60% | 32.4% | 3.41% (active) | 28.5% | 14.1% | – | 34.8% | 19.2% | 30.1% | 58.7%
